Sampled rows, rich in hits. Any-hit rate of the full collection: about 3.2%.
APOBEC3A inh – APOBEC3A ssDNA deaminase inhibitors, primary screen, selectivity assay for APOBEC3G inhibitor project, biochemical, FAM/TAMRA oligo cleavage fluorescence; inhibition, % at 20 µM; 0.41% of 330,000 active; recombinant A3A, FAM/TAMRA ssDNA deamination fluorescence;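 active = at least 40% inhibition at 20 µM here, with at most 30% in a related deaminase screen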;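 note: plate controls were A3A with DMSO for no effect and wells lacking A3A enzyme for full effect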
NTR1 ag – agonists of human NTR1, primary screen, imaging, U2OS cells, beta-arrestin-GFP, high content; Neurotensin receptor type 1 (Homo sapiens), P30989; NTR1-U2OS beta-arrestin-GFP spot imaging, agonist mode; activation, % at 20 µM; 0.17% of 330,000 active;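 active = activation at or above 40% of the spot to cytoplasm intensity ratio, with at least 20 cells analyzed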;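 note: 0% = DMSO without peptide and 100% = 100 nM NTR1 peptide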
Target sequence (P30989 whole entry, looked up): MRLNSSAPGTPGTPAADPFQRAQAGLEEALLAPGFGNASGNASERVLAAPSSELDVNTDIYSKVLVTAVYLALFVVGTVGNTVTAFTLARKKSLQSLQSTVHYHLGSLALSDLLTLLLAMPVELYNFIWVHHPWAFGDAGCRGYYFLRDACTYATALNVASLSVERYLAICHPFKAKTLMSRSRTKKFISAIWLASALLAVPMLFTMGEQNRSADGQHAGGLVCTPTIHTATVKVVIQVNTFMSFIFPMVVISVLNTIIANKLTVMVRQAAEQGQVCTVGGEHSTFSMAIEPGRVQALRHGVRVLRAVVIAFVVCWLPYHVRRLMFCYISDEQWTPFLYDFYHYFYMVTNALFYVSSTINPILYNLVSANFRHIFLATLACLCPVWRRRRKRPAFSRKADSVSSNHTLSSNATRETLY
A3G deaminase – APOBEC3G DNA deaminase inhibitors, primary screen, biochemical, fluorescence, single-stranded DNA substrate, uHTS; DNA dC->dU-editing enzyme APOBEC-3G (Homo sapiens), Q9HC16; inhibition, % at 20 µM; 0.28% of 330,000 active; recombinant A3G, ssDNA deamination FAM/TAMRA fluorescence;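 active = inhibition of at least 40% at 20 µM, with no more than 30% in the related APOBEC3A deaminase screen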;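 note: plate controls were DMSO wells with A3G for no effect and wells lacking A3G enzyme for full effect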
AHR act – AHR activators, primary screen, cell-based, luminescence, luciferase reporter, human; Aryl hydrocarbon receptor (Homo sapiens), P35869; AHR-responsive luciferase reporter cells; activation, % at 5 µM; 2.5% of 320,000 active; AID 2796, 2010; in the data active = activation above about 47%;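 note: 0% = vehicle wells and 100% = reference agonist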
Active calls of the source: *; · = no result shown.

SMILES	APOBEC3A inh	NTR1 ag	A3G deaminase	AHR act
O=C(COC(=O)c1ccccc1SCC(=O)N1CCCC1)NCc1ccccc1	-2	0	-10	4
COc1cccc(OC)c1C(=O)Nc1ccccc1N1CCCC1	0	-4	1	13
O=C(NCCc1ccccc1F)C1CCCN(c2nc3ccccc3s2)C1 (stereo not drawn)	-3	0	-4	4
COc1ccc(-c2oc3ccccc3c2C#Cc2cncn2C)cc1	-1	9	-9	49*
COc1cc2ccccc2cc1C(=O)NC(=S)Nc1ccc(C(=O)O)cc1	-6	1	-6	52*
Cc1nn(-c2ccccc2)c(=O)c2ccccc12	-3	2	-17	61*
Cc1nc(C)c(NC(=O)N2CCc3ccccc32)cc1NC(=O)N1CCc2ccccc21	-5	-1	-4	50*
COc1ccc(S(=O)(=O)N(C)C[C@H]2Oc3c(NC(=O)c4ccncc4)cccc3C(=O)N([C@H](C)CO)C[C@@H]2C)cc1	-6	1	-9	0
COc1ccc(NC(=O)Cn2cnc3sc(C)c(S(=O)(=O)N4CCOCC4)c3c2=O)c(OC)c1	-1	0	-5	1
Cc1cccc2c3nc4ccccc4nc3n(C)c12	-4	2	-5	69*
COC(=O)c1ccc(/C=N/NC(=O)CNc2cccc(C)c2)cc1	-2	2	-4	10
COc1ccc(C(=O)N/C(=C\c2ccccc2)C(=O)N2CCOCC2)cc1	2	0	-5	2
COC(=O)C1=C(C(=O)OC)[C@@H]2N(Cc3ccccc3)c3ccccc3[C@@]23C[C@@H](C(=O)OC)N(C(=O)C2CCC2)C3=N1	2	4	1	-1
O=C(N/N=C/c1ccccc1)c1ccc2c(c1)OCO2	0	2	-7	70*
COc1cccc(/C=N/NC(=O)CNC(=O)/C=C\c2ccccc2)c1O	-4	62*	-6	2
COc1cccc(-c2noc(-c3ccc(Cl)nc3)n2)c1	-4	1	-7	54*
O=C(CCNS(=O)(=O)c1ccc(F)c(Cl)c1)NCc1ccccc1F	17	3	4	-1
O=C(/C=C/c1ccco1)Nc1cccc(S(=O)(=O)N2CCOCC2)c1	4	1	-4	50*
CC(C)(C)n1nc2c(c1NC(=O)C1CC(=O)N(c3ccc(Cl)cc3)C1)CS(=O)(=O)C2 (stereo not drawn)	4	0	-4	-2
Cc1ccc(NC(=O)c2cc(N3CCOCC3)nc3ccccc23)cc1	-2	0	-6	58*
COc1ccc(OCC(=O)NNc2nc3ccccc3s2)cc1	4	1	5	17
O=C(NCCN1CCCC1)C1CCC(=O)N(CCCN2CCOCC2)C1 (stereo not drawn)	-4	0	-5	-2
COc1ccc(Nc2nc(C)nc3c2oc2ccccc23)cc1	0	5	-2	11
Cc1cc(NC(=O)c2cc3cccc([N+](=O)[O-])c3[nH]2)ccc1F	1	10	2	65*
COc1ccc(Cl)cc1N(C(C)=O)c1nc(C)cc(C)c1C#N	-3	-1	-7	54*
SMILES	APOBEC3A inh	NTR1 ag	A3G deaminase	AHR act
Cc1ccc(-c2nc3ccccc3c(=O)n2O)cc1	-3	0	-8	9
O=C1c2ccccc2-c2onc3ccc(NCCCn4ccnc4)c1c23	-112	-2	-215	60*
NNc1nc(Nc2ccccc2)nc(Nc2ccccc2)n1	-3	4	-5	81*
Cc1ccc(NC(=O)c2ccc(Cn3cc(Br)cn3)o2)cc1	0	-1	-6	60*
CC(C)(C)NC(=O)CN(C(=O)c1snc(C(=O)NC2CCCCC2)c1N)c1ccccc1F	0	-1	-1	9
COc1ccccc1CNCC(=O)N1CC(=O)Nc2ccccc21	-3	0	-5	60*
CC(C)[C@H](NC(=O)CCCn1nnc2ccccc2c1=O)C(=O)O	0	0	-3	-2
Cc1ccc(C2(c3ccc(C)cc3)CC2C(=O)Nc2ccc([N+](=O)[O-])cc2O)cc1 (stereo not drawn)	5	20	1	59*
O=C(O)CCS(=O)(=O)c1cccc2cccnc12	-2	0	-5	-1
O=C(NCCSc1c[nH]c2ccccc12)c1ccc2c(c1)OCO2	-2	-2	0	50*
COc1ccc(CCNc2nc(-c3ccncc3)cs2)cc1OC	-1	2	-9	66*
O=C(Nc1nccs1)c1cc(Cl)nc2ccccc12	-3	0	3	68*
O=C(CSc1nc2ccccc2c(=O)[nH]1)Nc1ccc(Br)cc1	3	3	2	15
O=C(/C=C/c1ccco1)Nc1cccnc1	-1	1	-3	71*
CC(C)(C)CC(=O)Nc1nnc(-c2cccs2)s1	0	0	-2	50*
O=C(Nc1nccs1)c1cc(-c2ccccn2)nc2c(Cl)cccc12	19	1	-19	76*
COc1cccc2[nH]c3c(N4CCC(C)CC4)ncnc3c12	0	5	-7	60*
Cc1ccccc1NC(=O)c1sc(NC(=O)C2CC2)nc1C	0	-1	-1	4
C=CCSc1cc(C)nc2c(-c3ccccc3)cnn12	2	0	0	99*
CC(NC(=O)Nc1ccc2c(c1)OCO2)C1CCCO1 (stereo not drawn)	2	8	-5	66*
COCC1CCCCN1C(=O)c1cccc(OC2CCN(C(=O)C3CC3)CC2)c1 (stereo not drawn)	-1	0	13	9
Cn1nccc1C(=O)Nc1ccc(Cl)cc1	-1	2	-5	5
O=C(NCCc1c[nH]c2ccccc12)c1cc(Cl)c2c(c1)OCO2	-3	-2	-7	48*
O=C(/C=C/c1ccc(Br)o1)Nc1nnc(C2CC2)s1	78	0	54	66*
Cc1cnc(NC(=O)c2cccc(S(=O)(=O)N3CC(C)OC(C)C3)c2)s1 (stereo not drawn)	1	3	-3	10
SMILES	APOBEC3A inh	NTR1 ag	A3G deaminase	AHR act
CCC(C(=O)NNC(=O)c1cnccn1)c1ccccc1 (stereo not drawn)	3	-1	3	0
CC(C)Cn1c(-c2nn(C)cc2Cl)n[nH]c1=S	-9	1	26	4
C/C(=N\NC(=O)Cc1ccccc1)c1ccc(Br)s1	-3	6	-3	20
COc1ccc(Cl)cc1Nc1cc(C)nc2nc(C)nn12	-2	-4	-2	71*
O=C(Nc1nccs1)C(Br)C(Br)c1ccccc1 (stereo not drawn)	4	32	-2	52*
O=C(O)/C=C/c1cnc2ccccc2n1	-3	0	-7	5
O=C(c1ccccc1)c1c2c(cc3sc4ccccc4[n+]13)-c1cccc3cccc-2c13	·	·	·	54*
COCCOc1ccc(C(F)(F)F)cc1NC(=O)c1ccccc1F	1	1	-4	61*
